The values that follow come from PubChem BioAssay.

Test [1] can be described thus: Her2 expression decrease, cell viability multiplex – SKBR3 breast tumor cells, AlphaScreen, ATP viability, primary screen (AID 461;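 active = Her2 level under about 52% in both replicate screens, with viability over 70% of control, limit read from the data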;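 as to Her2 level: lower value means less Her2 protein in the cells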;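 as to viability: percent of carrier control wells set as 100% viability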). To be noted: SKBR3 Her2 protein level, 18-24 h, measured here: SKBR3 viability, ATP luminescence, at 10 µM.
For test [2], the target named is Receptor tyrosine-protein kinase erbB-2 (Homo sapiens) (UniProt P04626). Described as above. To be noted: 18-24 h, at 10 µM, stronger effect = lower value.
Receptor tyrosine-protein kinase erbB-2 (Homo sapiens), sequence (P04626 whole entry, looked up): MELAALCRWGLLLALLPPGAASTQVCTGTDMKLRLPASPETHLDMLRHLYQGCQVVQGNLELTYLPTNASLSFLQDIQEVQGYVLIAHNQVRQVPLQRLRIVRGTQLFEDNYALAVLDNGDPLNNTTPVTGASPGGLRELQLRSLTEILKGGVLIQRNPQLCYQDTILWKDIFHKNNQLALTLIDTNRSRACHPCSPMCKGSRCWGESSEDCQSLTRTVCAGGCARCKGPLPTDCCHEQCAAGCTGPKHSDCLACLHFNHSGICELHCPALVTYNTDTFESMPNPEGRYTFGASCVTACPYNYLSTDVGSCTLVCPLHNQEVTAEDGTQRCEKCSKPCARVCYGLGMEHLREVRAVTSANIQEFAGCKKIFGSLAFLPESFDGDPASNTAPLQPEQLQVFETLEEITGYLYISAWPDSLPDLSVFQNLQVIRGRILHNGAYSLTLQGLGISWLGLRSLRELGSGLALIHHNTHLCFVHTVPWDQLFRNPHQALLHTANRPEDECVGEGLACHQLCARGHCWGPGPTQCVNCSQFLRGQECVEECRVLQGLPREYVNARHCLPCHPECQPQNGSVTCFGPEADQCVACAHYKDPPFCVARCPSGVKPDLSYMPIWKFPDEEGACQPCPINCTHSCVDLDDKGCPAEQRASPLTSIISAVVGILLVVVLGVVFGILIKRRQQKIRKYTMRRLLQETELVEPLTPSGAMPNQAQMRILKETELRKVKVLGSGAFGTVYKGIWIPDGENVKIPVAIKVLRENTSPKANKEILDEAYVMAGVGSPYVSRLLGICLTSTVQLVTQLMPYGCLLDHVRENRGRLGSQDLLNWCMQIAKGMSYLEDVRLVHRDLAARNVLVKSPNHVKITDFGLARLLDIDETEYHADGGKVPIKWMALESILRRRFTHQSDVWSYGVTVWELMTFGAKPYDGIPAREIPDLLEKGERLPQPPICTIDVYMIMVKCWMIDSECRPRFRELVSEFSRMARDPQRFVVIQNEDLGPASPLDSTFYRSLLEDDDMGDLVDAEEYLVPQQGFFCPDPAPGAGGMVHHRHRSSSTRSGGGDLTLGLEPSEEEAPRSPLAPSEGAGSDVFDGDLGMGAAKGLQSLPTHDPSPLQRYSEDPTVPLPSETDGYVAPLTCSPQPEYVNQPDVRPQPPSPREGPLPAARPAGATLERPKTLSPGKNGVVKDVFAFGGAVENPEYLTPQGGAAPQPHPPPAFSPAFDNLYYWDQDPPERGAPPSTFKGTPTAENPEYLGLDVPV
Test [3] in a line: reduced viability of SK-BR-3 breast cancer cells – cell-based, 24 h, human, pilot screen (AID 572;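 active = viability at or below 10% of carrier control in both of two separate runs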;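 also: compound exposure lasted between 18 and 24 h rather than exactly 24 h; 100% = carrier-treated control wells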). To be noted: SK-BR-3 viability, CellTiter-Glo luminescence, at 10 µM, stronger effect = lower value.
The nature of test [4]: HUVEC growth inhibition – cell-based, human, primary screen (AID 575;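 active = viability at or below 30% in both replicate assays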;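 also: 100% = median of untreated cell wells with 0.1% DMSO on each plate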). To be noted: HUVEC proliferation, CellTiter-Glo luminescence, 72 h; at 10 µM; stronger effect = lower value.
Test [5] is described as follows: H69AR cell proliferation blockers – human, duplicate replicates, primary screen (AID 580;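 active = viability at or under a set limit in both replicates, limit being median viability minus 3 SD, cut at about 48% in these data, passing the limit was not always enough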;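 also: 100% = mean luminescence of untreated wells and 0% = no signal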). To be noted: H69AR lung tumor cells viability, ATP luminescence, 72 h; at 10 µM; stronger effect = lower value.
Test [6] can be described thus: MRP1 drug-resistance reversers in H69AR cells – cell-based, doxorubicin co-treatment, pilot screen (AID 601). To be noted: CellTiter-Glo, 72 h, at 10 µM; for differential viability (reversal): stronger effect = higher value. A general note: ATP-based viability assays read luminescence as a measure of living cells.
A short description of test [7]: yeast transport mutant growth inhibition pilot in 384-well plates, post-Golgi transport modulator project (AID 636; in the data active = inhibition above about 31%). To be noted: absorbance 615 nm, about 18 h, stronger effect = higher value.
The nature of test [8]: growth suppression of yeast trafficking mutant, preliminary HTS, modulators of trafficking downstream of Golgi apparatus project, 1536-format plate, OD 615 nm (AID 637; in the data active = inhibition above about 30%). To be noted: yeast transport mutant growth, absorbance 615 nm, 18 h; stronger effect = higher value.
Test [9] can be described thus: S. cerevisiae growth inhibition in permissive medium (OD615), pilot counter-assay for S. cerevisiae lifespan shortening project, permissive growth control (AID 705;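 active = growth inhibition above 25% in both replicates, a cutoff set 3 SD above the mean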). To be noted: OD615, 24 h, at 10 µM, stronger effect = higher value.
Test [10] in a line: S. cerevisiae growth inhibition in restrictive medium, OD615, pilot screen, restrictive growth control, yeast lifespan reduction project (AID 706;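 active = growth inhibition above a set limit, 3 SD over mean compound inhibition, in both replicates, cut at about 43% in these data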;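 also: modified DeaD lifespan yeast strain shifted to restrictive glucose medium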). To be noted: OD615, 48 h, at 10 µM, stronger effect = higher value.
Test [11] can be described thus: doxorubicin toxicity protection in MRP-1 cells – H69AR cells, CellTiter-Glo, duplicate, MRP-1 activator project, pilot screen (AID 807;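 active = viability increase at or above a cutoff of the median across tested compounds plus 3 SD, cut at about 8.5% in these data, passing the limit was not always enough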;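 also: compound pretreatment 18-22 h then 72 h combined with doxorubicin; 0% = doxorubicin alone and 100% = vehicle without doxorubicin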). To be noted: H69AR viability with doxorubicin, CellTiter-Glo luminescence; at 10 µM; stronger effect = higher value.
Test [12] in a line: viability of HCT116 without oncogenic beta-catenin – human colon tumor cells, pilot screen (AID 823;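 active = cell viability at or below a set limit in both duplicate runs, the limit being the all-compound median minus 4 SD, cut at about 23% in these data, passing the limit was not always enough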;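 also: 0% = wells killed by 20 µM Hyamine and 100% = untreated DMSO cell wells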). To be noted: HCT116 beta-catenin knockout viability, CellTiter-Glo, 60 h; at 10 µM; stronger effect = lower value.
A short description of test [13]: viability of PTEN-null HCT116 cells – cell-based, HCT116 clonal line, CellTiter-Glo, pilot screen (AID 824;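 active = viability at or below 27.92% in each of two runs, the all-compound median minus 4 SD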;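 also: 0% = 20 µM Hyamine control and 100% = vehicle cell control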). To be noted: HCT116 PTEN-deleted viability, 60 h, at 10 µM, stronger effect = lower value.
Test [14] can be described thus: RAM pathway blockade in budding yeast – dse1pr::URA3 reporter, 5-FOA selection, pilot screen (AID 869;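 active = inhibition over a set limit, the all-compound mean plus 3 SD, in both replicate runs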;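 also: 0% = DMSO wells with no growth and 100% = 10 µM 1-NA-PP1 with full growth; RAM network block rescues cells from 5-FOA so hits raise OD615 growth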). To be noted: S. cerevisiae dse1pr::URA3 5-FOA growth, OD615, 2 d; at 10 µM; stronger effect = higher value; strain carries analog-sensitive mutant Cbk1 kinase.
Test [15] in a line: RAM signaling pathway blockade in yeast – S. cerevisiae, Pdr1DBD-CYC8 efflux-inhibited sensitized strain, primary screen (AID 1298;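 active = RAM network inhibition above 8.4% in each of two replicates, 3 SD over the compound average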;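 also: 0% = DMSO untreated cells without growth and 100% = 10 µM 1-NA-PP1 full growth; higher means more yeast growth rescued from 5-FOA killing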). To be noted: S. cerevisiae cbk1-as DSE1-URA3 strain, 5-FOA growth OD615, 2 d; at 50 µM; stronger effect = higher value.
[16] abbreviates: H69AR cells + 2 uM doxorubicin, measured here: viability with 2 uM doxorubicin, stronger effect = lower value.
[17] abbreviates: H69AR cells, compound alone cytotoxicity.

Inconclusive results are not listed. Active and inactive are the calls of the source.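 The calls were made as follows, unless noted: active = viability loss from added drug above about 55%, and viability with drug at most 40%, in both replicates (limit read from the data, passing the limit was not always enough); inconclusive = both conditions met in only one replicate; inactive = neither replicate meets both conditions.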

`CNC(=O)CN(c1ccc(C(C)C)cc1)S(C)(=O)=O`: the viability (usually a read-out of living cells in per cent, often relative to untreated cells) is 94% in test [1]; 94% (inactive) in test [3]; 95.6% (inactive) in test [4]; 86.3% (inactive) in [5]; 85.9% in test [6] (setting [16]); 86.3% in test [6] (setting [17]). Also, the viability was 95% (inactive) in [12] and 96.1% (inactive) in test [13]. In addition, in test [2], the Her2 level is 108% (inactive). The differential viability (reversal) in [6] (H69AR cells + 2 uM doxorubicin) was 0.39% (inactive). For the same compound, the inhibition (usually the change of the read-out against control, counted positive when it falls) was -3.25% (inactive) in test [7], -4% (inactive) in test [8] and 1.04% (inactive) in [14]. The growth inhibition in [9] was -10.4% (inactive); in [10], -21.6% (inactive). In addition, in test [11], the viability increase was 0.08% (inactive). Besides, the RAM network inhibition in test [15] was 2.63% (inactive).
In the case of `COc1cccc(C2CC(=O)Nc3cc4c(cc32)OCCO4)c1OC(C)C` (stereo not given), the viability in test [1] was 99%; in test [3], 99% (inactive); in test [4] it was 84.6% (inactive); in [5], 41.2% (active); in [6] (setting [16]) it was 70.7%; in test [6] (setting [17]), 41.2%. Also, the results for the viability in test [12] and in test [13] were 65.7% (inactive) and 65% (inactive), respectively. The Her2 level in test [2] was 88.5% (inactive). Besides, the differential viability (reversal) in test [6] (H69AR cells + 2 uM doxorubicin) is -29.5% (inactive). The inhibition is -1.2% (inactive) in test [7], -3.61% (inactive) in test [8] and 0.76% (inactive) in [14]. The figures for the growth inhibition in [9] and in test [10] were -3.68% (inactive) and 0.265% (inactive), respectively. Also, the viability increase in [11] was -4.91% (inactive). In test [15], the RAM network inhibition is 2.97% (inactive).
Regarding `CCC(=O)N1CCN(c2nc(-c3ccccc3)c3c(c2C#N)CCCC3)CC1`, the viability in [1] was 105%; in [3], 105% (inactive); in [4], 97.2% (inactive); in test [5], 156% (inactive); in test [6] (setting [16]), 84%; in [6] (setting [17]), 156%. Besides, the values for the viability in [12] and in [13] were 75.8% (inactive) and 73.1% (inactive), respectively. In addition, the Her2 level in [2] was 93% (inactive). The differential viability (reversal) in test [6] (H69AR cells + 2 uM doxorubicin) is 72.2% (inactive). The inhibition is -8.24% (inactive) in test [7], 4.59% (inactive) in test [8] and 0.35% (inactive) in test [14]. Moreover, the figures for the growth inhibition in test [9] and in test [10] were -2.54% (inactive) and -4.34% (inactive), respectively. Also, the viability increase in [11] is -5.2% (inactive). Besides, in [15], the RAM network inhibition was 2.27% (inactive).
Take `COc1cc2c(cc1OC)CN(C(=O)CSc1nnc3scc(-c4ccccc4)n13)CC2`: the viability in test [1] was 96%; in test [3] it was 96% (inactive); in test [4], 86.7% (inactive); in test [5], 85.3% (inactive); in test [6] (setting [16]) it was 77.2%; in [6] (setting [17]) it was 85.3%. Moreover, the viability was 99.4% (inactive) in [12] and 94.6% (inactive) in test [13]. The Her2 level in [2] was 97% (inactive). Further, the differential viability (reversal) in test [6] (H69AR cells + 2 uM doxorubicin) is 8.16% (inactive). The inhibition was -0.53% (inactive) in test [7], -3.77% (inactive) in test [8] and 1.08% (inactive) in test [14]. In addition, the values for the growth inhibition in [9] and in test [10] were 16.4% (inactive) and 69% (active), respectively. Moreover, in test [11], the viability increase is -3.13% (inactive). Moreover, the RAM network inhibition in [15] is 3.4% (inactive).
As to `N#CCCN1CCN(S(=O)(=O)c2ccc(S(=O)(=O)NC3CCCCC3)cc2)CC1`, the viability is 103% in test [1]; 103% (inactive) in test [3]; 98.9% (inactive) in test [4]; 100% (inactive) in [5]; 87.5% in test [6] (setting [16]); 100% in [6] (setting [17]). Moreover, the viability in [12] was 103% (inactive); in test [13], 97.8% (inactive). In addition, the Her2 level in [2] was 105% (inactive). In test [6] (H69AR cells + 2 uM doxorubicin), the differential viability (reversal) was 12.5% (inactive). Moreover, the inhibition in [7] is -2.69% (inactive); in test [8], 3.67% (inactive); in test [14] it was 1.02% (inactive). In addition, the growth inhibition in test [9] is -1.9% (inactive); in [10] it was -5.03% (inactive). For the same compound, the viability increase in test [11] is -0.74% (inactive). The RAM network inhibition in [15] was 5.92% (inactive).
Consider `CCCn1cc(SCC(N)=O)c2ccccc21`, for which the viability in test [1] was 86.5%; in test [3], 86.5% (inactive); in [4], 90.6% (inactive); in [5], 91.2% (inactive); in [6] (setting [16]), 105%; in test [6] (setting [17]), 91.2%. Also, the viability in test [12] was 100% (inactive); in test [13], 95.6% (inactive). In addition, in test [2], the Her2 level was 102% (inactive). Also, the differential viability (reversal) in [6] (H69AR cells + 2 uM doxorubicin) was -13.4% (inactive). In addition, the inhibition in [7] was -4.93% (inactive); in test [8], 4.83% (inactive); in test [14], 0.545% (inactive). Besides, the growth inhibition was -9.29% (inactive) in test [9] and -15.9% (inactive) in [10]. In addition, the viability increase in test [11] was -1.96% (inactive). Also, in [15], the RAM network inhibition was 0.42% (inactive).
With `COc1ccc(N(C)C(=O)CCS(=O)(=O)c2cccc3nonc23)c(OC)c1`, the viability was 89% in test [1]; 89% (inactive) in test [3]; 95.7% (inactive) in test [4]; 104% (inactive) in test [5]; 93.9% in test [6] (setting [16]); 104% in test [6] (setting [17]). Also, the viability in [12] was 100% (inactive); in test [13], 98.8% (inactive). Besides, the Her2 level in test [2] is 86.5% (inactive). In addition, in test [6] (H69AR cells + 2 uM doxorubicin), the differential viability (reversal) is 9.71% (inactive). For the same compound, the inhibition in [7] was -6.71% (inactive); in test [8], -3.49% (inactive); in test [14] it was 1.43% (inactive). Also, the growth inhibition is -16.1% (inactive) in [9] and -20.6% (inactive) in [10]. Also, the viability increase in test [11] is -0.31% (inactive). Moreover, the RAM network inhibition in test [15] was 3.65% (inactive).
For `CCN1CCCC1CNC(=O)c1cc2c(=O)n(C)c3ccccc3c2n1C` (stereo not given), the viability in test [1] is 87%; in test [3], 87% (inactive); in test [4] it was 74.7% (inactive); in [5] it was 87.8% (inactive); in [6] (setting [16]) it was 80.8%; in [6] (setting [17]), 87.8%. Also, the viability in test [12] is 67.5% (inactive); in test [13] it was 66.2% (inactive). For the same compound, the Her2 level in test [2] was 86.5% (inactive). The differential viability (reversal) in test [6] (H69AR cells + 2 uM doxorubicin) is 7.05% (inactive). In addition, the results for the inhibition in test [7], in test [8] and in test [14] were -0.4% (inactive), 15.9% (inactive) and 1.1% (inactive), respectively. Moreover, the values for the growth inhibition in test [9] and in [10] were -1.93% (inactive) and -3.33% (inactive), respectively. Moreover, the viability increase in [11] is -5.23% (inactive). Further, the RAM network inhibition in test [15] is 2% (inactive).
On to `Cc1cccc(OCCNC(=O)c2ncn[nH]2)c1`, for which the viability in [1] is 100%; in [3], 100% (inactive); in [4], 92.5% (inactive); in test [5] it was 91.9% (inactive); in test [6] (setting [16]), 88.5%; in test [6] (setting [17]), 91.9%. Further, the viability in test [12] was 94.2% (inactive); in test [13], 99.7% (inactive). Further, in test [2], the Her2 level was 108% (inactive). For the same compound, the differential viability (reversal) in test [6] (H69AR cells + 2 uM doxorubicin) is 3.36% (inactive). Further, the inhibition in [7] is 0% (inactive); in test [8], -5.17% (inactive); in [14], 1.01% (inactive). Also, the growth inhibition is -12.5% (inactive) in test [9] and -4.79% (inactive) in test [10]. Besides, the viability increase in test [11] is 0.64% (inactive). Further, in test [15], the RAM network inhibition was -0.32% (inactive).
Turning to `CC(=NCC1CCNCC1)C1=C(O)CC(C)(C)CC1=O`, the viability in test [1] is 79%; in [3] it was 79% (inactive); in [4], 107% (inactive); in test [5], 106% (inactive); in test [6] (setting [16]) it was 92.4%; in test [6] (setting [17]), 106%. The viability is 91.2% (inactive) in test [12] and 97.3% (inactive) in [13]. The Her2 level in test [2] was 95.5% (inactive). Further, the differential viability (reversal) in [6] (H69AR cells + 2 uM doxorubicin) is 13.4% (inactive). For the same compound, the results for the inhibition in test [7], in [8] and in [14] were -4.73% (inactive), 2.3% (inactive) and 0.485% (inactive), respectively. In addition, the growth inhibition in [9] is 10% (inactive); in test [10], 5.17% (inactive). Moreover, the viability increase in test [11] was -2.21% (inactive). Besides, the RAM network inhibition in test [15] was -1.02% (inactive).
